Results published in PubChem BioAssay (EPA / NIEHS).
Calls of active or inactive are those of the source. Rule for the calls: active = hit-call score of the fitted dose curve at least 0.9, where 1 is the maximum; inactive = score below 0.9.

Read-out: CD38, CD38 (gene 952)
Assay: BSK_SAg_CD38: BioMAP Diversity Plus: SAg Assay for CD38 Biomarker Activity (AID 2283087)
Conditions: primary human HUVEC with PBMC; actives raise or lower the signal
Method in brief: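 Measures CD38 on a human endothelial/PBMC co-culture driven by SEB and TSST-1, 24 h after compound exposure, using ELISA with fluorescence detection; DMSO defines baseline for bidirectional curve fitting.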

| Compound | AC50 | outcome |
| --- | --- | --- |
| CCCCCCCCCCCCCCCCOS(=O)(=O)O | 5.57 µM (active) |  |
| O=C(NO)C1(NS(=O)(=O)c2ccc(Oc3ccc(F)cc3)cc2)CCOCC1 |  | inactive |
| CC(C)CC(C)O (centres undefined) |  | inactive |
| c1ccc2cc3ccccc3cc2c1 |  | inactive |
| Cc1ncc([C@@H](CCCCCCc2ccc3c(n2)NCCC3)CC(=O)O)cn1 |  | inactive |
| CC(C)c1nnc2ccc(-c3ocnc3-c3cc(F)ccc3F)cn12 |  | inactive |
| COCc1nnc(-c2ccc[n+]([O-])c2)n1-c1c(Cl)c(Cl)cc2[nH]c(=O)c(=O)[nH]c12 |  | inactive |
| O=C(O)c1cccc(C(=O)O)c1 |  | inactive |
| OCCOCCOCCO |  | inactive |
| c1ccc2ncccc2c1 |  | inactive |
| COc1cc(C(C)C)c2c(c1)S(=O)(=O)N(COc1cc(=O)n3cccc(OCCN4CCCCC4)c3n1)C2=O |  | inactive |
| S=P(N1CC1)(N1CC1)N1CC1 |  | inactive |
| c1ccc2c(c1)-c1cccc3c1c-2cc1ccccc13 |  | inactive |
| CC(C)C(=O)Nc1ccc([N+](=O)[O-])c(C(F)(F)F)c1 | 14.7 µM (active) |  |
| CCOC(N)=O |  | inactive |
| CC[C@H](C)C(=O)O[C@H]1C[C@H](O)C=C2C=C[C@H](C)[C@H](CC[C@@H](O)C[C@@H](O)CC(=O)O)[C@H]21 |  | inactive |
| NC(=O)N1c2ccccc2C=Cc2ccccc21 |  | inactive |

Read-out: CD40, CD40 (gene 958)
Assay: BSK_SAg_CD40: BioMAP Diversity Plus: SAg Assay for CD40 Biomarker Activity (AID 2283088)
Conditions: primary human HUVEC with PBMC; actives raise or lower the signal
Method in brief: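 Human umbilical vein endothelial cells co-cultured with PBMC; CD40 levels measured by ELISA with fluorescence read-out 24 h after chemical dosing. Gain or loss of signal fitted bidirectionally against DMSO baseline.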

| Compound | outcome | AC50 |
| --- | --- | --- |
| CCCCCCCCCCCCCCCCOS(=O)(=O)O | inactive |  |
| O=C(NO)C1(NS(=O)(=O)c2ccc(Oc3ccc(F)cc3)cc2)CCOCC1 | inactive |  |
| CC(C)CC(C)O (centres undefined) | inactive |  |
| CC(C)CCCCCCOC(=O)C1CCCCC1C(=O)OCCCCCCC(C)C (centres undefined) | inactive |  |
| CC(=O)c1ccccc1 | inactive |  |
| c1ccc2cc3ccccc3cc2c1 | inactive |  |
| Cc1ncc([C@@H](CCCCCCc2ccc3c(n2)NCCC3)CC(=O)O)cn1 | inactive |  |
| CC(C)c1nnc2ccc(-c3ocnc3-c3cc(F)ccc3F)cn12 | inactive |  |
| COCc1nnc(-c2ccc[n+]([O-])c2)n1-c1c(Cl)c(Cl)cc2[nH]c(=O)c(=O)[nH]c12 | inactive |  |
| O=C(O)c1cccc(C(=O)O)c1 | inactive |  |
| CCCC(CCC)C(=O)O | inactive |  |
| C[C@@H](Oc1ccc(CNC(=O)c2cccnc2Oc2ccc3c(c2)OCO3)c(F)c1)C(=O)O | inactive |  |
| OC[C@H]1O[C@@](CO)(O[C@H]2O[C@H](CO)[C@@H](O)[C@H](O)[C@H]2O)[C@@H](O)[C@@H]1O | inactive |  |
| CCCCCCCCCC | inactive |  |
| OCCOCCOCCO | inactive |  |
| c1ccc2ncccc2c1 | inactive |  |
| COc1cc(C(C)C)c2c(c1)S(=O)(=O)N(COc1cc(=O)n3cccc(OCCN4CCCCC4)c3n1)C2=O |  | 5 µM (active) |
| S=P(N1CC1)(N1CC1)N1CC1 | inactive |  |
| OC(O)(C(F)C(O)(O)C(F)(F)F)C(F)(F)F | inactive |  |
| NCC(F)(F)C(F)(F)C(F)(F)C(F)(F)F | inactive |  |
| c1ccc2c(c1)-c1cccc3c1c-2cc1ccccc13 | inactive |  |
| Nc1ccn([C@@H]2O[C@H](CO)[C@@H](O)[C@@H]2O)c(=O)n1 | inactive |  |
| CC(C)C(=O)Nc1ccc([N+](=O)[O-])c(C(F)(F)F)c1 | inactive |  |
| CCOC(N)=O | inactive |  |
| CC[C@H](C)C(=O)O[C@H]1C[C@H](O)C=C2C=C[C@H](C)[C@H](CC[C@@H](O)C[C@@H](O)CC(=O)O)[C@H]21 | inactive |  |
| O=C(O)c1ccc2c(c1)nc(C(=O)NC1CCN(C3CC3)CC1)n2Cc1cc(-c2ccc(Cl)s2)on1 | inactive |  |
| NC(=O)N1c2ccccc2C=Cc2ccccc21 | inactive |  |

Read-out: CD69, CD69 (gene 969)
Assay: BSK_SAg_CD69: BioMAP Diversity Plus: SAg Assay for CD69 Biomarker Activity (AID 2283089);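 for AC50: cell surface CD69 protein quantified by ELISA with fluorescence detection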
Conditions: primary human HUVEC with PBMC; actives raise or lower the signal
Method in brief: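 Values derive from bidirectional fitting relative to DMSO vehicle. Cells: umbilical vein endothelium plus peripheral blood mononuclear cells, treated 24 h before fluorescent ELISA for CD69.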

| Compound | outcome | AC50 |
| --- | --- | --- |
| CCCCCCCCCCCCCCCCOS(=O)(=O)O | inactive |  |
| CC(=O)c1ccccc1 | inactive |  |
| Cc1ncc([C@@H](CCCCCCc2ccc3c(n2)NCCC3)CC(=O)O)cn1 | inactive |  |
| CC(C)c1nnc2ccc(-c3ocnc3-c3cc(F)ccc3F)cn12 |  | 3.59 µM (active) |
| C[C@@H](Oc1ccc(CNC(=O)c2cccnc2Oc2ccc3c(c2)OCO3)c(F)c1)C(=O)O | inactive |  |
| OC[C@H]1O[C@@](CO)(O[C@H]2O[C@H](CO)[C@@H](O)[C@H](O)[C@H]2O)[C@@H](O)[C@@H]1O | inactive |  |
| COc1cc(C(C)C)c2c(c1)S(=O)(=O)N(COc1cc(=O)n3cccc(OCCN4CCCCC4)c3n1)C2=O |  | 5 µM (active) |
| OC(O)(C(F)C(O)(O)C(F)(F)F)C(F)(F)F | inactive |  |
| NCC(F)(F)C(F)(F)C(F)(F)C(F)(F)F | inactive |  |
| c1ccc2c(c1)-c1cccc3c1c-2cc1ccccc13 | inactive |  |
| CC(C)C(=O)Nc1ccc([N+](=O)[O-])c(C(F)(F)F)c1 |  | 20 µM (active) |
| CCOC(N)=O | inactive |  |
| CC[C@H](C)C(=O)O[C@H]1C[C@H](O)C=C2C=C[C@H](C)[C@H](CC[C@@H](O)C[C@@H](O)CC(=O)O)[C@H]21 | inactive |  |

Read-out: Monocyte Chemoattractant Protein-1 (MCP1), CCL2 (gene 6347)
Assay: BSK_SAg_MCP1: BioMAP Diversity Plus: SAg Assay for Monocyte Chemoattractant Protein-1 (MCP1) Biomarker Activity (AID 2283090)
Conditions: primary human HUVEC with PBMC; actives raise or lower the signal
Method in brief: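 Values derive from bidirectional fitting of ELISA-measured MCP1 against DMSO controls. Readings were taken 24 h after dosing human vascular endothelial cells co-cultured with peripheral blood mononuclear cells under superantigen stimulation.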

| Compound | outcome | AC50 |
| --- | --- | --- |
| CCCCCCCCCCCCCCCCOS(=O)(=O)O | inactive |  |
| O=C(NO)C1(NS(=O)(=O)c2ccc(Oc3ccc(F)cc3)cc2)CCOCC1 | inactive |  |
| CC(C)CC(C)O (centres undefined) | inactive |  |
| CC(C)CCCCCCOC(=O)C1CCCCC1C(=O)OCCCCCCC(C)C (centres undefined) | inactive |  |
| CC(=O)c1ccccc1 | inactive |  |
| c1ccc2cc3ccccc3cc2c1 | inactive |  |
| Cc1ncc([C@@H](CCCCCCc2ccc3c(n2)NCCC3)CC(=O)O)cn1 | inactive |  |
| CC(C)c1nnc2ccc(-c3ocnc3-c3cc(F)ccc3F)cn12 |  | 3.97 µM (active) |
| COCc1nnc(-c2ccc[n+]([O-])c2)n1-c1c(Cl)c(Cl)cc2[nH]c(=O)c(=O)[nH]c12 | inactive |  |
| O=C(O)c1cccc(C(=O)O)c1 | inactive |  |
| CCCC(CCC)C(=O)O | inactive |  |
| C[C@@H](Oc1ccc(CNC(=O)c2cccnc2Oc2ccc3c(c2)OCO3)c(F)c1)C(=O)O | inactive |  |
| OC[C@H]1O[C@@](CO)(O[C@H]2O[C@H](CO)[C@@H](O)[C@H](O)[C@H]2O)[C@@H](O)[C@@H]1O | inactive |  |
| CCCCCCCCCC | inactive |  |
| OCCOCCOCCO | inactive |  |
| c1ccc2ncccc2c1 | inactive |  |
| COc1cc(C(C)C)c2c(c1)S(=O)(=O)N(COc1cc(=O)n3cccc(OCCN4CCCCC4)c3n1)C2=O |  | 5 µM (active) |
| S=P(N1CC1)(N1CC1)N1CC1 | inactive |  |
| OC(O)(C(F)C(O)(O)C(F)(F)F)C(F)(F)F | inactive |  |
| NCC(F)(F)C(F)(F)C(F)(F)C(F)(F)F | inactive |  |
| c1ccc2c(c1)-c1cccc3c1c-2cc1ccccc13 | inactive |  |
| Nc1ccn([C@@H]2O[C@H](CO)[C@@H](O)[C@@H]2O)c(=O)n1 | inactive |  |
| CC(C)C(=O)Nc1ccc([N+](=O)[O-])c(C(F)(F)F)c1 | inactive |  |
| CCOC(N)=O | inactive |  |
| CC[C@H](C)C(=O)O[C@H]1C[C@H](O)C=C2C=C[C@H](C)[C@H](CC[C@@H](O)C[C@@H](O)CC(=O)O)[C@H]21 |  | 14.6 µM (active) |
| O=C(O)c1ccc2c(c1)nc(C(=O)NC1CCN(C3CC3)CC1)n2Cc1cc(-c2ccc(Cl)s2)on1 | inactive |  |
| NC(=O)N1c2ccccc2C=Cc2ccccc21 | inactive |  |
